# Test results as given in PubChem BioAssay AID463173 (ICCB-Longwood Screening Facility, Harvard Medical School, 2010).
# About 1,700 (3.3%) of roughly 52,000 compounds were called active. Shown is part of a subset that was picked to be rich in actives. Unmarked numbers belong to inactive results. Cut-off read from the data, not from the text of the source: active = survival mostly below about 52% (no sharp cut-off); inactive = mostly above about 56%.
# System: Wild type
# Assay: growth inhibition of S. aureus wild type versus tarO mutant, primary screen, teichoic acid synthesis inhibitors, RN4220, OD600 (AID 463173)
# Settings: S. aureus RN4220 wild type/DeltatarO growth, OD600, 18 h, stronger effect = lower value, screened at 18.75 µg/mL (by protocol)
row,SMILES,survival
1,COc1cc(OC)c(NC(=O)c2cnn(-c3cccc(Cl)c3C)c2C2CCN(C(=O)OC(C)(C)C)CC2)cc1Cl,53%
2,O=C(CSc1nccn1Cc1ccc(F)cc1)Nc1nc2ccccc2s1,82%
3,COc1ccc(Cl)cc1NC(=O)NCCc1c(C)nn(C)c1C,-3% (active)
4,O=C(Nc1nnc(S(=O)(=O)N2CCCc3ccccc32)s1)c1ccc(Cl)cc1,19%
5,O=S(=O)(NCc1nc2cccnc2n1Cc1ccccc1Cl)c1ccc(F)c(Cl)c1,76%
6,CSc1ccc(/C=C/c2nc3ccccc3n2S(=O)(=O)c2cccc(Cl)c2)cc1,66%
7,CC1=C(C(=O)Nc2ccccc2)C(c2ccc[nH]2)n2ncnc2N1 (configuration not stated),-3% (active)
8,Cc1ccc(CN2C(=O)C(=O)c3cc(Br)cc(C)c32)cc1,40%
9,COc1ccc(CCNC(=O)CSCc2nc(-c3cccc(C)c3)oc2C)cc1OC,74%
10,COc1ccc2c(CNC3CCCCCC3)c(C(=O)O)n(Cc3ccccc3F)c2c1,89%
11,CN(C)c1ccc(/C=C(\C#N)c2nc(-c3ccc(Cl)c(Cl)c3)cs2)cc1,89%
12,O=C1C2=C(Nc3ncnn3C2c2ccccc2)c2ccccc21 (configuration not stated),114%
13,Oc1cccc(-c2nc(-c3cccs3)c(-c3cccs3)[nH]2)c1,3% (active)
14,CC(C)(C)OC(=O)N1CCC(c2c(C(=O)NCCN3CCOCC3)cnn2-c2ccc(F)cc2)CC1,89%
15,Cc1ccc(C(=O)COC(=O)c2cccc(NC(=O)c3ccc(Cl)cc3Cl)c2)cc1,81%
16,Cc1ccc(CNC(=O)CCc2c(C)c3ccc(O)c(C)c3oc2=O)cc1,87%
17,Cc1ccc(NC(=O)CN2C(=O)CSc3ccc(S(=O)(=O)N4CCCC4)cc32)cc1F,99%
18,O=S(=O)(Nc1nc2n(n1)C(c1ccc(F)cc1)C=C(c1ccccc1)N2)c1ccccc1 (configuration not stated),74%
19,CN(Cc1ccccc1)S(=O)(=O)c1nnc(NC(=O)c2ccccc2)s1,35%
20,CCN1CCN(c2c(S(=O)(=O)c3ccc(OC)cc3)cnc3cc(OC)c(OC)cc23)CC1,77%
21,CCCN1C2CCCC1CC(NC(=O)c1ccc(F)cc1)C2 (configuration not stated),108%
22,CCCSCCCNC(=O)C1CCN(c2nc3ccccc3nc2C(F)(F)F)CC1,-3% (active)

row,SMILES,survival
1,CCC(=O)N1c2ccc(S(=O)(=O)CCC(=O)NCc3ccccc3OC)cc2CC1C (configuration not stated),87%
2,COc1ccc(-c2csc(=Nc3ccccc3)n2CCO)cc1F,63%
3,CCOc1ccccc1CNC(=O)CN1C(=O)CCn2nc(-c3cn(C)c4ccccc34)cc21,87%
4,COc1cc2ccccc2cc1C(=O)Nc1ccc2oc(-c3ccccc3)nc2c1,4% (active)
5,CC(Oc1ccc(F)cc1)C(=O)N1CCC(c2nc3ccccc3s2)CC1 (configuration not stated),80%
6,O=C(C1CCCN(S(=O)(=O)c2ccc(Br)s2)C1)N1CCN(c2cccc(Cl)c2)CC1 (configuration not stated),73%
7,COc1ccc(CC(=O)NCC(c2ccc(N(C)C)cc2)N2CCOCC2)cc1 (configuration not stated),81%
8,CC(C)NC(=O)CCC(=O)N1Cc2ccccc2Oc2ncccc21,-2% (active)
9,CCc1ccc(S(=O)(=O)NCc2cccn2Cc2cccc(C)c2)cc1,71%
10,CCc1nnc2c3ccccc3nc(Nc3cc(C)cc(C)c3)n12,37%
11,CC(=O)Nc1ccc(NC(=O)CSc2nc3ccccc3nc2N2CCC(C)CC2)cc1,80%
12,COc1ccc(CNC(=O)c2cc3sccc3n2CC(=O)c2ccccc2)cc1,110%
13,CCS(=O)(=O)c1ccc(C(=O)N2CCN(c3nc4c(OC)ccc(C)c4s3)CC2)cc1,91%
14,COc1cccc(NC(=O)c2cnc(SCC(=O)N3CCCc4ccccc43)n(C)c2=O)c1,54%
15,O=C(NCC1CCCO1)C1CC(=O)N(c2ccccc2)C1 (configuration not stated),123%
16,CCN(CCCNC(=O)c1nn(-c2ccc(C)cc2)c(=O)c2c1c1ccccc1n2C)c1ccccc1,82%
17,Cc1cccc(NC(=O)CSc2nc3ccccc3nc2N2CCOCC2)c1C,65%
18,CCC(=O)N1CCc2cc(CNS(=O)(=O)c3cccs3)ccc21,89%
19,CN(CC(=O)Nc1cccc(C#N)c1)S(=O)(=O)c1cc2c(cc1Cl)NC(=O)CO2,129%
20,COc1ccc(OC)c(CNC(=O)c2c(C)oc3ncn(C)c(=O)c23)c1,70%
21,Cc1ccc(OCCCn2c(CCNC(=O)C3CCCCC3)nc3ccccc32)c(C)c1,95%
22,CCCCNC(=O)C1CCN(c2nc3ccccc3nc2C(F)(F)F)CC1,82%

row,SMILES,survival
1,Cc1ccc2nc(/C(C#N)=C/c3cccc(Br)c3)[nH]c2c1,-11% (active)
2,O=C(COC(=O)CCCC1=NS(=O)(=O)c2ccccc2N1)Nc1ccc(Br)cc1,81%
3,Cc1ccc(CNC(=O)CSCc2nc(-c3ccc(Cl)cc3)oc2C)cc1,88%
4,COc1ccccc1NC(=O)C1=C(C)Nc2ncnn2C1c1cccn1C (configuration not stated),0% (active)
5,CCOc1ccc(-c2nnc(SCC(=O)NCCc3ccccc3)nc2-c2ccc(OCC)cc2)cc1,73%
6,CCc1cccc(NC(=O)c2c(C)oc3nc(C)nc(N4CCCC4)c23)c1,101%
7,Cc1cccc(C(=O)NNc2ncnc3c2cnn3-c2ccc(C)cc2C)c1,124%
8,COCCCNC(=O)CSc1nc2cc3c(cc2c(=O)n1CCCCCC(=O)NCc1ccc(OC)cc1)OCO3,1% (active)
9,COc1ccc2c(c1)c1c(c(=O)n(-c3ccc(C)cc3)c(=O)n1CC(=O)Nc1cc(C)ccc1C)n2C,115%
10,CC1CCN(c2nc3ccccc3nc2C(F)(F)F)CC1,78%
11,CCOc1ccc(C(=O)/C=C/c2cn(CC(O)CN3CCCCCC3)c3ccccc23)cc1 (configuration not stated),26% (active)
12,CCc1cccc2c(-c3ccccc3)nc(SCC(=O)Nc3ccc(OC)cc3)nc12,98%
13,CCOC(=O)c1c(Nc2ccc(OCC)cc2)nnc(-c2ccccc2)c1-c1ccccc1,2% (active)
14,COc1cc(C2NC(=O)c3c(sc4c3CCN(C)C4)N2)ccc1OC(=O)c1ccccc1 (configuration not stated),80%
15,CCS(=O)(=O)NCCc1sc2nc(-c3ccc(OC)cc3)nn2c1C,71%
16,CCn1c(SCC(=O)N(C2CCCCC2)C2CCCCC2)nnc1C(C)C,100%
17,CC1CCN(C(=O)Cn2cc(SCC(=O)NCc3ccccc3)c3ccccc32)CC1,86%
18,CCOC(=O)c1ccc(NC(=O)c2ccc(-c3cccc(Cl)c3C)o2)cc1,59%
19,Cc1cccc(N2CCN(c3ncnc4c3nc3n4CCCCC3)CC2C)c1 (configuration not stated),75%
20,COc1cc(Nc2nc(-c3ccc(OC)c(OC)c3)nc3ccccc23)cc(OC)c1,0% (active)
21,CC(C)(C)OC(=O)N1CCC(c2c(C(=O)Nc3ccc4c(c3)OCCO4)cnn2-c2ccc(F)cc2)CC1,69%
22,N#Cc1c(-n2ncnc2-c2ccccc2Cl)sc2c1CCCCC2,38%

row,SMILES,survival
1,Cc1ccc(C)c(Nc2nc(-c3ccccc3)c3cc(Br)ccc3n2)c1,42%
2,Cc1ccc(CNc2nc3ccccc3c3nc(-c4cccc(C)c4)nn23)cc1,26%
3,CCOc1ccc(NC(=O)CC2C(=O)N(c3cccc(C)c3)C(=O)N2Cc2cccs2)cc1 (configuration not stated),85%
4,Cc1nc(SCC(=O)OC(C)(C)C)c2c3c(sc2n1)CCCC3,15% (active)
5,COc1cc(NC(=O)CSc2ncc(S(=O)(=O)c3ccc(Br)cc3)c(=O)[nH]2)cc(OC)c1,84%
6,COc1ccccc1Nc1nc2ccc(Cl)cc2nc1-n1nc(C)cc1C,138%
7,CCOc1ccc(-n2c(SCC(=O)N3CCOCC3)nc3c([nH]c4ccccc43)c2=O)cc1,-3% (active)
8,COC(=O)c1cc2sccc2n1Cc1ccc(F)cc1,135%
9,Cc1cccc(NC(=O)Cn2nnc(C(=O)NCc3cccs3)c2N)c1,89%
10,COc1ccccc1CNC(=O)c1cccn1-c1nnc(N2CCCCC2)s1,10% (active)
11,CCOc1ccccc1NC(=O)CSC1=Nc2ccccc2C2=NC(CC(=O)NC3CCCCC3)C(=O)N12 (configuration not stated),81%
12,CCOC(=O)Cn1c(=O)sc2ccccc21,116%
13,CCN(CC)S(=O)(=O)c1ccc2c(c1)N(CC(=O)Nc1ccc(F)cc1F)C(=O)C1CCCN21 (configuration not stated),64%
14,Cc1nn(Cc2ccccc2)c(C)c1NC(=O)c1cc(C(C)C)on1,77%
15,CCCCOc1ccc(C2=NC(c3ccncc3)=Nc3ccc(OCC)cc3N2)cc1,90%
16,CCc1ccc(CNc2nc3nc(C)c(Cc4ccccc4)c(=O)n3[nH]2)cc1,93%
17,Cc1cccc(C(=O)n2nc(C)c(S(=O)(=O)N3CCOCC3)c2C)c1,89%
18,Cc1ccccc1OCC(=O)OC1CCCN(C)C1 (configuration not stated),90%
19,C#CCNC(=O)NC1CCCN(S(=O)(=O)c2ccc(C)cc2)C1 (configuration not stated),112%
20,O=C(NCc1ccccc1Cl)c1ccc2oc(=O)n(Cc3ccccc3)c2c1,81%
21,COc1ccc(-c2cc(C(F)(F)F)nc(SCC(=O)NCCc3ccccc3)n2)cc1,140%
